According to PubChem BioAssay (Tox21):
Inconclusive results are not listed. A call without a number means that no potency is given here. Active and inactive are the calls of the source. Unless noted, calls follow the shape of the dose curve; as a rule, active = well fitted curve in the direction sought with a large enough effect in the repeat runs; inconclusive = weak or mixed curves; inactive = no such curve, though single readings can be large; an effect the other way counts as inactive or inconclusive.

Key:
[1] = qHTS assay to identify small molecule antagonists of the glucocorticoid receptor (GR) signaling pathway - cell viability counter screen (AID 720693); also: nearly all actives have a fitted effect of over 55% in size
[2] = qHTS assay for identifying genotoxic compounds that show differential cytotoxicity against isogenic chicken DT40 cell lines with known DNA damage response pathways - wild type cell line (AID 743012); also: nearly all actives have a fitted effect of over 60% in size; also: potency is read from the fitted curve at half-maximal effect
How it was run: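 Parental DNA repair-proficient DT40 cells, 300 per well, were pre-incubated ~0.5 h at 37 C/5% CO2, pin-dosed with compounds in DMSO, then incubated 40 h. Viability was read as CellTiter-Glo luminescence after 30 min at room temperature.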

[3] = qHTS assay for identifying genotoxic compounds that show differential cytotoxicity against isogenic chicken DT40 cell lines with known DNA damage response pathways - Rev3 mutant cell line (AID 743014); also: nearly all actives have a fitted effect of over 55% in size; also: potency is read from the fitted curve at half-maximal effect
[4] = qHTS assay for identifying genotoxic compounds that show differential cytotoxicity against isogenic chicken DT40 cell lines with known DNA damage response pathways - Rad54/Ku70 mutant cell line (AID 743015); also: nearly all actives have a fitted effect of over 60% in size; also: potency is read from the fitted curve at half-maximal effect
[5] = qHTS assay to identify small molecule antagonists of the androgen receptor (AR) signaling pathway - cell viability counter screen (AID 743033; also: nearly all actives have a fitted effect of over 45% in size)
[6] = qHTS assay to identify small molecule antagonists of the androgen receptor (AR) signaling pathway using the MDA cell line - cell viability counter screen (AID 743041; also: nearly all actives have a fitted effect of over 45% in size)
How it was run: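 MDA-kb2 AR-luc cells (MMTV-luciferase, AR/GR responsive) treated with compounds plus R1881 agonist for 16 h at 37C. CellTiter-Fluor added at 15.5 h; fluorescence read after 30 min in the same wells.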

[7] = qHTS assay to identify small molecule antagonists of the thyroid receptor (TR) signaling pathway - cell viability counter screen (AID 743064); also: nearly all actives have a fitted effect of over 50% in size; also: potency is read from the fitted curve at half-maximal effect
How it was run: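 GH3.TRE-Luc rat pituitary cells dosed after 4 hr plating, co-stimulated with T3 at 1 nM final, incubated 23.5 h at 37 C. Viability measured in the same wells by CellTiter-Fluor fluorescence after 30 min further at 37 C.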

[8] = qHTS assay to identify small molecule antagonists of the thyroid receptor (TR) signaling pathway (AID 743065); also: nearly all actives have a fitted effect of over 55% in size; also: potency is read from the fitted curve at half-maximal effect
How it was run: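 GH3.TRE-Luc rat pituitary cells (two TREs driving luciferase) were dosed with compound, then stimulated with 1 nM T3 (final) for 23.5 h at 37 C. ONE-Glo luminescence was the read-out, with CellTiter-Fluor fluorescence as the cytotoxicity counter-screen.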

[9] = system: thyroid hormone receptor (rat, GH3 cells); assay: qHTS assay to identify small molecule agonists of the thyroid receptor (TR) signaling pathway (AID 743066; calls by dose curve)
[10] = qHTS assay to identify small molecule antagonists of the estrogen receptor alpha (ER-alpha) signaling pathway - cell viability counter screen (AID 743074; calls by dose curve;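 also: HEK293 cells carrying ER-alpha-UAS-bla reporter stimulated with 17beta-estradiol; nearly all actives have a fitted effect of over 45% in size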)
[11] = target: Estrogen receptor (Homo sapiens) (UniProt P03372); assay: qHTS assay to identify small molecule agonists of the estrogen receptor alpha (ER-alpha) signaling pathway (AID 743075; calls by dose curve)
[12] = target: Estrogen receptor (Homo sapiens) (UniProt P03372); assay: qHTS assay to identify small molecule agonists of the estrogen receptor alpha (ER-alpha) signaling pathway using the BG1 cell line (AID 743079); also: nearly all actives have a fitted effect of over 20% in size
[13] = qHTS assay to identify small molecule antagonists of the estrogen receptor alpha (ER-alpha) signaling pathway using the BG1 cell line (AID 743080; calls by dose curve;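 also: BG1 cells stimulated with 17beta-estradiol alongside compound; series mostly up to about 70 µM; nearly all actives have a fitted effect of over 25% in size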)
How it was run: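 Seeding, 24 h rest, compound transfer from DMSO, 17beta-estradiol addition, 21.5 h incubation, CellTiter-Fluor (30 min, 37 C), then ONE-Glo (30 min, room temperature): this sequence was run on BG1-Luc-4E2 reporter cells.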

[14] = qHTS assay to identify small molecule antagonists of the estrogen receptor alpha (ER-alpha) signaling pathway using the BG1 cell line - cell viability counter screen (AID 743081);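 also: compound given together with 17beta-estradiol as the ER stimulus; series mostly up to about 70 µM; nearly all actives have a fitted effect of over 45% in size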
[15] = target: Estrogen receptor (Homo sapiens) (UniProt P03372); assay: qHTS assay to identify small molecule antagonists of the estrogen receptor alpha (ER-alpha) signaling pathway (AID 743069; active = well fitted curve in the direction sought with a large enough effect in the signal ratio in the repeat runs, not every such curve was filed as active; the % refers to the signal ratio)
How it was run: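 HEK293 ER-alpha-UAS-bla GripTite cells, held overnight in 2% charcoal-stripped FBS, 5,000 cells/well, preincubated 4 h, then compound plus 17beta-estradiol for 18 h at 37C. Beta-lactamase read by LiveBLAzer B/G FRET substrate, 2 h at room temperature.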

[16] = target: Aromatase (Homo sapiens) (UniProt P11511); assay: qHTS assay to identify aromatase inhibitors (AID 743083); also: series mostly up to about 70 µM; nearly all actives have a fitted effect of over 55% in size
[17] = target: Androgen receptor (Homo sapiens) (UniProt P10275); assay: qHTS assay to identify small molecule antagonists of the androgen receptor (AR) signaling pathway (AID 743035; active = well fitted inhibition curve with a large enough effect in the signal ratio in the repeat runs, not every such curve was filed as active; the % refers to the signal ratio; also: potency is read from the fitted curve at half-maximal effect)
How it was run: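 HEK293 cells stably carrying a UAS-driven beta-lactamase reporter (AR-UAS-bla GripTite) were plated for 4 h at 37C, then given compound and the agonist R1881 and incubated 16 h. Reporter activity was read by LiveBLAzer B/G FRET fluorescence after 2 h at room temperature.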

[18] = target: Androgen receptor (Homo sapiens) (UniProt P10275); assay: qHTS assay to identify small molecule agonists of the androgen receptor (AR) signaling pathway (AID 743036; active = well fitted activation curve with a large enough effect in the signal ratio in the repeat runs, with a control signal flat, not every such curve was filed as active; the % refers to the signal ratio)
How it was run: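 AR-UAS-bla HEK293 cells, plated 4 h before dosing, were treated with compound for 16 h at 37C. beta-Lactamase reporter read after 2 h with LiveBLAzer B/G FRET substrate at room temperature.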

[19] = target: Androgen receptor (Homo sapiens) (UniProt P10275); assay: qHTS assay to identify small molecule agonists of the androgen receptor (AR) signaling pathway using the MDA cell line (AID 743040; also: nearly all actives have a fitted effect of over 20% in size)
How it was run: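 MDA-kb2 breast carcinoma cells carrying MMTV-luciferase (responsive to AR and GR), plated 5 h then treated 16 h with compounds at 37C, 0% CO2. Read-out was ONE-Glo luminescence after 30 min at room temperature.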

Chain of Androgen receptor (Homo sapiens) (P10275 whole entry, looked up): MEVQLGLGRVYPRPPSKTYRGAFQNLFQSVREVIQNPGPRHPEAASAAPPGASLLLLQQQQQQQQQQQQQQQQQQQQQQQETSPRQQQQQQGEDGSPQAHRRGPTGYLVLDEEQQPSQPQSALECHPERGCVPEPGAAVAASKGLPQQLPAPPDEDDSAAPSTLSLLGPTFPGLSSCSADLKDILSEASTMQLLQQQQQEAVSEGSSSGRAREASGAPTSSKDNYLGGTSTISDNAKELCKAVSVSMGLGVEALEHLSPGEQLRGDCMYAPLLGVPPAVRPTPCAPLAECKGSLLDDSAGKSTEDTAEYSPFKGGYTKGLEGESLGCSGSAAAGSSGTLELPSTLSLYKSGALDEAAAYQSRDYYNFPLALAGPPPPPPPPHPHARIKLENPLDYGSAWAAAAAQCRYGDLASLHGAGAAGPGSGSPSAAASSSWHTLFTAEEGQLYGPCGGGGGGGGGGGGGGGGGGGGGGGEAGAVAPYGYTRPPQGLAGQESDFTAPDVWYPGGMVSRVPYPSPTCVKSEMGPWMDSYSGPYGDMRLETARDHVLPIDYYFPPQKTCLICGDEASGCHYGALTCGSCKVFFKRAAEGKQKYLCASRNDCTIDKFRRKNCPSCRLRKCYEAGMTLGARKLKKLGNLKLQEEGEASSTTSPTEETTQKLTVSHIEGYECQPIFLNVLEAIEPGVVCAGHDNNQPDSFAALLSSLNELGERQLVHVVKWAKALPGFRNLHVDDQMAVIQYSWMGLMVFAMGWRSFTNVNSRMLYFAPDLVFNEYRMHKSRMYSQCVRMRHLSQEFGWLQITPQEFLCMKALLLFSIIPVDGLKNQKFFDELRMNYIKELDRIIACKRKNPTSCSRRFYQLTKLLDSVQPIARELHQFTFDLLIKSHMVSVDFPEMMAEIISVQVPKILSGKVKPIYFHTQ
Chain of Aromatase (Homo sapiens) (P11511 whole entry, looked up): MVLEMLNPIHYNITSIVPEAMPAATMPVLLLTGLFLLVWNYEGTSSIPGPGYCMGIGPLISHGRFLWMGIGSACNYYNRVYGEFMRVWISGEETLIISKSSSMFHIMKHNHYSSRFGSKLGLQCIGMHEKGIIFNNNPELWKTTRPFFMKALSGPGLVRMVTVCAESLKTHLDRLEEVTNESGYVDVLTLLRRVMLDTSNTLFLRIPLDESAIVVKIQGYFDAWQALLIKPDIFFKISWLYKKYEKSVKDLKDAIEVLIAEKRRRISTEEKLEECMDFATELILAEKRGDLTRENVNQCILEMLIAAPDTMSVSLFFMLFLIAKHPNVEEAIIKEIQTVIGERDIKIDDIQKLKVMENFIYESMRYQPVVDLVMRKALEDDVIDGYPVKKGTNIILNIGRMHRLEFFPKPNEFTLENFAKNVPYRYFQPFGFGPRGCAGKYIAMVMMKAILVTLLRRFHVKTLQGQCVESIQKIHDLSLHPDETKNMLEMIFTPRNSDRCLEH
Chain of Estrogen receptor (Homo sapiens) (P03372 whole entry, looked up): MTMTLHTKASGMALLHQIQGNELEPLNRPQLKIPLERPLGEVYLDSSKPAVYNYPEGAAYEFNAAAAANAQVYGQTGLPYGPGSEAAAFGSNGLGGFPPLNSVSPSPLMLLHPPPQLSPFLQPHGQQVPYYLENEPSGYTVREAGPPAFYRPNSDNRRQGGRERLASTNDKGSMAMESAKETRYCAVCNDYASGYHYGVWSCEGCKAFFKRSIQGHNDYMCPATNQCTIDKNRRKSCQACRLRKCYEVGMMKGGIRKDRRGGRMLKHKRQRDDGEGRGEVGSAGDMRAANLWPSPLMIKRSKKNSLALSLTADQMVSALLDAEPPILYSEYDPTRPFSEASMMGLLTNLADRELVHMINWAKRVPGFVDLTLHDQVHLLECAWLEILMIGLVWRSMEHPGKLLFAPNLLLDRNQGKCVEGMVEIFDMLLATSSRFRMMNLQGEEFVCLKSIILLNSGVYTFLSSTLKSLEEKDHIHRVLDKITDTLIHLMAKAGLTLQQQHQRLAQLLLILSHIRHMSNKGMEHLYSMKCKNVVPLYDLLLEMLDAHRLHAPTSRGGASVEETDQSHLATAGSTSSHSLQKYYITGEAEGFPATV

| SMILES | outcome [1] | Potency [2] | Potency [3] | Potency [4] | outcome [5] | Potency [6] | Potency [7] | Potency [8] | outcome [9] | Potency [10] | outcome [11] | Potency [12] | outcome [13] | Potency [14] | Potency [15] | Potency [16] | Potency [17] | outcome [18] | Potency [19] |
| --- | --- | --- | --- | --- | --- | --- | --- | --- | --- | --- | --- | --- | --- | --- | --- | --- | --- | --- | --- |
| CCC/C=C/CO | inactive | inactive | inactive | inactive | inactive | inactive | inactive | inactive | inactive | inactive | inactive | inactive | inactive | inactive |  |  |  |  |  |
| C=CCc1cc(OC)c(O)c(C(=O)NCCO)c1 | inactive | inactive | inactive | inactive | inactive | inactive | inactive | inactive | inactive | inactive | inactive | inactive | inactive | inactive | inactive | inactive |  |  |  |
| C=CCCC=C | inactive | inactive | inactive | inactive | inactive | inactive | inactive | inactive | inactive | inactive | inactive | inactive | inactive | inactive | inactive | inactive |  |  |  |
| CCc1nnc(NS(=O)(=O)c2ccc(N)cc2)s1 | inactive | inactive | inactive | inactive | inactive | inactive | inactive | inactive | inactive |  |  |  |  | inactive |  | inactive |  |  |  |
| CCCCC(CC)COC(=O)COc1cc(Cl)c(Cl)cc1Cl (configuration not stated) | inactive | inactive | inactive | inactive | inactive | inactive |  | inactive | inactive | inactive | inactive | inactive | inactive | inactive | inactive | inactive |  |  |  |
| C=CC1CO1 (configuration not stated) | inactive | inactive | inactive | inactive | inactive | inactive | inactive | inactive | inactive | inactive |  |  |  | inactive |  | inactive |  |  |  |
| CCC1(C)NC(=O)NC1=O (configuration not stated) | inactive | inactive | inactive | inactive | inactive | inactive | inactive | inactive | inactive |  |  |  |  | inactive |  | inactive |  |  |  |
| OCc1ccccc1O | inactive | inactive | inactive | inactive |  | inactive | inactive | inactive | inactive | inactive |  |  |  | inactive |  | inactive |  |  |  |
| CN(C)C(=O)NC1(c2ccccc2)CCN(CCC[C@]2(c3ccc(Cl)c(Cl)c3)CCCN(C(=O)c3ccccc3)C2)CC1 | inactive | 10.3 µM (active) | 14.6 µM (active) | 9.2 µM (active) |  | inactive | 5.17 µM (active) | 11.6 µM (active) |  | inactive | inactive | inactive | inactive |  | inactive | inactive |  |  |  |
| O=C(O)c1cccc(Cl)c1Cl | inactive | inactive | inactive | inactive | inactive | inactive | inactive |  |  | inactive | inactive | inactive | inactive | inactive | inactive | inactive |  |  |  |
| CCCCCCCCCCCCCCCCOP(=O)([O-])OCC[N+](C)(C)C | inactive | inactive | inactive | inactive |  | inactive |  |  |  | inactive |  |  |  | inactive |  | inactive |  |  |  |
| CCCCN1C[C@H](O)[C@@H](O)[C@H](O)[C@H]1CO | inactive | inactive | inactive | inactive | inactive | inactive |  | inactive | inactive | inactive | inactive | inactive | inactive |  | inactive | inactive |  |  |  |
| C1CSCCS1 | inactive | inactive | inactive | inactive | inactive | inactive |  | inactive | inactive | inactive |  |  |  | inactive |  | inactive |  |  |  |
| O=C(O[C@@H](C(=O)O)[C@@H](OC(=O)c1ccccc1)C(=O)O)c1ccccc1 | inactive | inactive | inactive | inactive | inactive | inactive | inactive |  |  | inactive | inactive | inactive | inactive | inactive | inactive | inactive |  |  |  |
| O=c1[nH]c(=O)n([C@H]2C[C@H](O)[C@@H](CO)O2)cc1C(F)(F)F | inactive | 0.944 µM (active) | 0.133 µM (active) | 0.188 µM (active) | inactive | inactive | inactive |  | inactive | inactive | inactive |  | inactive | inactive |  | inactive |  |  |  |
| Cc1nc(-c2ccccn2)ncc1C(=O)Nn1cc(C)c2cc(F)ccc21 | inactive | 61.1 µM (active) | 61.1 µM (active) | 30.6 µM (active) |  | inactive | inactive | inactive | inactive | inactive | inactive |  |  | inactive | inactive | inactive | 49 µM (active) | inactive | inactive |
| Cc1ccc([N+](=O)[O-])c(N)c1 | inactive | inactive | inactive | inactive | inactive | inactive | inactive | inactive | inactive | inactive |  |  |  | inactive |  | inactive |  |  |  |
| CCCOCCC | inactive | inactive | inactive | inactive | inactive | inactive | inactive |  |  | inactive | inactive | inactive | inactive | inactive | inactive | inactive |  |  |  |
| CCCN(CCC)C(=O)C(CCC(=O)O)NC(=O)c1ccccc1 (configuration not stated) | inactive | inactive | inactive | inactive | inactive | inactive | inactive | inactive | inactive | inactive |  |  |  | inactive |  | inactive |  |  |  |
